Laboratory results published in PubChem BioAssay (NCI).
About 83,000 compounds went through this panel and 20% of them were active in at least one assay; those are over-represented in the sample as a whole.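 Plates (96-well) were seeded with cells, treated with compound at one concentration, and incubated for 48 hours before percent growth was determined.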 Calls of active or inactive are those of the source. How the source made its calls: active means growth percent below 10; inactive means the rest.

Tests used:
Assay in all cases: NCI-60 one-dose screen, 48 h (100 = growth as untreated, 0 = no growth, -100 = all killed)
Details in all cases: 10 µM unless noted
SK-MEL-2 melanoma = tested on: SK-MEL-2 melanoma
EKVX NSCLC = tested on: EKVX NSCLC
SN12C renal = tested on: SN12C renal
UO-31 renal = tested on: UO-31 renal
TK-10 renal = tested on: TK-10 renal
ACHN renal = tested on: ACHN renal
CAKI-1 renal = tested on: CAKI-1 renal
A498 renal = tested on: A498 renal
CCRF-CEM leukemia = tested on: CCRF-CEM leukemia
MOLT-4 leukemia = tested on: MOLT-4 leukemia

Measured: growth

COC(=O)[C@H]1CCCN1C[C@@H](O)CN1C(=O)/C(=C\c2cc(OC)c(OC)c(OC)c2)c2ccccc21
inactive: SK-MEL-2 melanoma 94.3% | EKVX NSCLC 104% | SN12C renal 98.2% | UO-31 renal 82.1% | TK-10 renal 102% | ACHN renal 105% | CAKI-1 renal 93.1% | A498 renal 113% | CCRF-CEM leukemia 93.9% | MOLT-4 leukemia 81.6%

O=C1Nc2ccc(I)cc2C1=O
inactive: SK-MEL-2 melanoma 85.4% | EKVX NSCLC 102% | SN12C renal 98% | UO-31 renal 77.9% | TK-10 renal 140% | ACHN renal 103% | CAKI-1 renal 64.5% | A498 renal 122% | CCRF-CEM leukemia 119% | MOLT-4 leukemia 102%

O=C1c2c(c3c4ccccc4[nH]c3c3ccc4ccccc4c23)C(=O)N1CCN1CCCCC1
active: CCRF-CEM leukemia 3.2% | MOLT-4 leukemia 7.16%
inactive: SK-MEL-2 melanoma 90.5% | EKVX NSCLC 75.5% | SN12C renal 22.6% | UO-31 renal 39.7% | TK-10 renal 87.4% | ACHN renal 12.7% | CAKI-1 renal 24.7% | A498 renal 45.7%

CNC(=O)c1cc(Oc2ccc3c(c2)sc2nc(-c4cc(OC)c(OC)c(OC)c4)cn23)ccn1
inactive: SK-MEL-2 melanoma 54.3% | EKVX NSCLC 50.2% | SN12C renal 53.1% | UO-31 renal 30.3% | TK-10 renal 50.3% | ACHN renal 51.9% | CAKI-1 renal 43.6% | A498 renal 53.7% | CCRF-CEM leukemia 39.4% | MOLT-4 leukemia 18.3%

O=S(=O)(Nc1ccccc1)c1ccc(C2CC3(Cl)C(Cl)=C(Cl)C2(Cl)C3(Cl)Cl)cc1 (stereo not given)
active: SN12C renal -18.5% | CAKI-1 renal -19.8%
inactive: SK-MEL-2 melanoma 74.1% | EKVX NSCLC 36.3% | UO-31 renal 26.7% | TK-10 renal 66.2% | ACHN renal 40% | A498 renal 62.4% | CCRF-CEM leukemia 47.6% | MOLT-4 leukemia 30%

Cn1ccnc1C(=O)C(=O)Nc1ccc(CC(=O)Nc2ccccc2)cc1
inactive: SK-MEL-2 melanoma 123% | EKVX NSCLC 102% | SN12C renal 103% | UO-31 renal 85.7% | TK-10 renal 116% | ACHN renal 107% | CAKI-1 renal 93.3% | A498 renal 103% | CCRF-CEM leukemia 105% | MOLT-4 leukemia 107%

COc1ccc2[nH]cc(C(c3cc(F)cc(F)c3)c3c[nH]c4ccc(OC)cc34)c2c1
inactive: SK-MEL-2 melanoma 62.5% | EKVX NSCLC 88.4% | SN12C renal 87.3% | UO-31 renal 44.2% | TK-10 renal 124% | ACHN renal 82.9% | CAKI-1 renal 101% | A498 renal 77.8% | CCRF-CEM leukemia 60.1% | MOLT-4 leukemia 37.4%

COc1cc(-c2nc(SCC(C)C)nc(Nc3cccc4ccccc34)c2C#N)cc(OC)c1OC
inactive: SK-MEL-2 melanoma 107% | EKVX NSCLC 98.7% | SN12C renal 92.6% | UO-31 renal 67.9% | TK-10 renal 128% | ACHN renal 98.4% | CAKI-1 renal 68.5% | A498 renal 74.3% | CCRF-CEM leukemia 75% | MOLT-4 leukemia 64.3%

Cc1cc(=O)[nH]c2c(C#N)cnn12
inactive: SK-MEL-2 melanoma 102% | EKVX NSCLC 97% | SN12C renal 97.4% | UO-31 renal 83.8% | TK-10 renal 101% | ACHN renal 98.8% | CAKI-1 renal 93.6% | A498 renal 93.1% | CCRF-CEM leukemia 101% | MOLT-4 leukemia 105%

NC(=O)c1c(NC(=O)c2ccccc2)sc2c1CCC(=O)C2
active: UO-31 renal 0.418% | ACHN renal 7.58% | CAKI-1 renal -8.25% | CCRF-CEM leukemia 5.12% | MOLT-4 leukemia 5.67%
inactive: SK-MEL-2 melanoma 12.7% | EKVX NSCLC 19.2% | SN12C renal 12.2% | TK-10 renal 54.9% | A498 renal 92.3%

CC1=C(Nc2ccc(N3CCN(C)CC3)cc2)C(=O)c2cncnc2C1=O
inactive: SK-MEL-2 melanoma 109% | EKVX NSCLC 98.3% | SN12C renal 98.5% | UO-31 renal 86.2% | TK-10 renal 142% | CAKI-1 renal 87.9% | A498 renal 113%
active: ACHN renal 6.25% | CCRF-CEM leukemia 5.93% | MOLT-4 leukemia -11.9%

Nc1ncnc2c1N=C(c1ccc3c(c1)OCO3)CC(c1cccc(Nc3ccnc4cc(Cl)ccc34)c1)N2 (stereo not given)
inactive: SK-MEL-2 melanoma 68.7% | EKVX NSCLC 62.2% | SN12C renal 50.7% | UO-31 renal 44% | TK-10 renal 65.7% | ACHN renal 67.5% | CAKI-1 renal 53.4% | A498 renal 61.5% | CCRF-CEM leukemia 21.5% | MOLT-4 leukemia 52.7%

Cc1ccc(-c2nn(-c3ccccc3)cc2C=C2C(=O)ON=C2C(C)C)cc1
active: CCRF-CEM leukemia 1.71% | MOLT-4 leukemia -15.6%
inactive: SK-MEL-2 melanoma 84.5% | EKVX NSCLC 102% | SN12C renal 75.9% | UO-31 renal 72% | TK-10 renal 86.9% | ACHN renal 89.3% | CAKI-1 renal 61.3% | A498 renal 84.9%

Cn1c(-c2ccc(Br)cc2)c(O)c(=O)c2c(F)cccc21
inactive: SK-MEL-2 melanoma 87.1% | EKVX NSCLC 56% | SN12C renal 68.8% | UO-31 renal 26.3% | TK-10 renal 42.4% | ACHN renal 37% | CAKI-1 renal 47.9% | A498 renal 62.3% | CCRF-CEM leukemia 94.1% | MOLT-4 leukemia 99%

O=C1c2ccc3c4ccc5c6c(ccc(c7ccc(c2c37)C(=O)N1CCC[P+](c1ccccc1)(c1ccccc1)c1ccccc1)c64)C(=O)N(CCC[P+](c1ccccc1)(c1ccccc1)c1ccccc1)C5=O
active: CAKI-1 renal 0.659%
inactive: SK-MEL-2 melanoma 98.7% | EKVX NSCLC 45.6% | SN12C renal 70.5% | UO-31 renal 80.7% | TK-10 renal 141% | ACHN renal 104% | A498 renal 78.1% | CCRF-CEM leukemia 45.9% | MOLT-4 leukemia 46.1%

Oc1c(Cl)cc(Cl)cc1/C=N/Nc1nnc(N/N=C/c2cc(Cl)cc(Cl)c2O)c2ccccc12
active: UO-31 renal 0.684% | ACHN renal 7.55% | CAKI-1 renal -34.7% | A498 renal -2.98% | MOLT-4 leukemia 5.23%
inactive: SK-MEL-2 melanoma 51.2% | EKVX NSCLC 10.2% | SN12C renal 20% | TK-10 renal 37.8% | CCRF-CEM leukemia 14%

Cc1nc2sc(C(=O)Nc3cccc(Cl)c3C)c(N)c2cc1C(=O)c1ccccc1
active: A498 renal -7.4% | CCRF-CEM leukemia 8.23%
inactive: SK-MEL-2 melanoma 49.7% | EKVX NSCLC 40.5% | SN12C renal 29.3% | UO-31 renal 38.8% | TK-10 renal 47.1% | ACHN renal 33.7% | CAKI-1 renal 33.1% | MOLT-4 leukemia 16.4%

CC(=O)Nc1nc2ccc(NS(=O)(=O)c3cccc4c(N(C)C)cccc34)cc2[nH]1
inactive: SK-MEL-2 melanoma 80.8% | EKVX NSCLC 75.9% | SN12C renal 69.8% | UO-31 renal 68.4% | TK-10 renal 102% | ACHN renal 75.7% | CAKI-1 renal 42.7% | CCRF-CEM leukemia 47.9% | MOLT-4 leukemia 59.4%
active: A498 renal 2.64%

CCc1ccc(C(=O)/C=C/C23c4ccccc4C(c4ccccc42)C2C(=O)NC(=O)C23)cc1 (stereo not given)
active: SK-MEL-2 melanoma 3.45% | SN12C renal -7.89% | ACHN renal 0.0344% | A498 renal 5.29% | CCRF-CEM leukemia 0.462% | MOLT-4 leukemia 2.03%
inactive: EKVX NSCLC 23.2% | UO-31 renal 22.1% | TK-10 renal 18% | CAKI-1 renal 27.5%

CCCCNC(=O)Oc1ccc(/C(=C(/CC)Cc2ccccc2)c2ccc(OCCN3CCCCCC3)cc2)cc1
active: CCRF-CEM leukemia 5.36% | MOLT-4 leukemia 2.34%
inactive: SK-MEL-2 melanoma 84.9% | EKVX NSCLC 59.2% | SN12C renal 25.8% | UO-31 renal 35.2% | TK-10 renal 92.4% | ACHN renal 66.4% | CAKI-1 renal 72.1% | A498 renal 72%

CNC(=O)c1c(NC(=O)c2ccc(C(F)(F)F)cc2)sc2c1CCC(=O)C2
inactive: TK-10 renal 34.2%
active: SK-MEL-2 melanoma -12.1% | EKVX NSCLC 9.76% | SN12C renal 5.31% | UO-31 renal -94.3% | ACHN renal -20.3% | CAKI-1 renal -32.9% | A498 renal -12.5% | CCRF-CEM leukemia -5.31% | MOLT-4 leukemia 2.28%

CN1CCN(C(=O)OCc2ccc3c(Cl)cc(Cl)c(O)c3n2)CC1
active: MOLT-4 leukemia 8.31%
inactive: SK-MEL-2 melanoma 76% | EKVX NSCLC 79.7% | SN12C renal 56.9% | UO-31 renal 34% | TK-10 renal 105% | ACHN renal 45% | CAKI-1 renal 55.1% | A498 renal 106% | CCRF-CEM leukemia 40.5%

O=c1oc2ccc([N+](=O)[O-])cc2cc1Br
inactive: SK-MEL-2 melanoma 106% | EKVX NSCLC 102% | SN12C renal 105% | UO-31 renal 88.5% | TK-10 renal 105% | ACHN renal 117% | CAKI-1 renal 94.5% | A498 renal 99.7% | CCRF-CEM leukemia 109% | MOLT-4 leukemia 98.5%

O=C(NCCCN1CCOCC1)c1cccc(N2C(=O)/C(=C/c3ccc(F)cc3)SC2=S)c1
inactive: SK-MEL-2 melanoma 109% | EKVX NSCLC 88.5% | SN12C renal 93.6% | UO-31 renal 70.7% | TK-10 renal 100% | ACHN renal 87.2% | CAKI-1 renal 81.2% | A498 renal 51.6% | CCRF-CEM leukemia 108% | MOLT-4 leukemia 111%

C/C(Nc1ccc(Cl)c(Cl)c1)=C1\CCOC1=O
inactive: SK-MEL-2 melanoma 97% | EKVX NSCLC 77.4% | SN12C renal 88.9% | UO-31 renal 84.3% | TK-10 renal 104% | ACHN renal 79.7% | CAKI-1 renal 57.7% | A498 renal 93.5% | CCRF-CEM leukemia 81.5% | MOLT-4 leukemia 80.9%

O=C1/C(=C\c2cn(-c3ccccc3)nc2-c2ccc(-c3cccs3)cc2)CCc2ccccc21
inactive: SK-MEL-2 melanoma 70.4% | EKVX NSCLC 68.5% | SN12C renal 66.8% | UO-31 renal 54.2% | TK-10 renal 101% | ACHN renal 79.5% | CAKI-1 renal 41.2% | A498 renal 10.3% | CCRF-CEM leukemia 48% | MOLT-4 leukemia 49.1%
